Source: PubChem BioAssay
A selection: hits, their analogues and other compounds. The true share with any hit is near 9.9%.
MCF10A rereplic: DNA re-replication induction in MCF 10a cells; MCF 10A DNA re-replication, Hoechst nuclear intensity, 48 h; Potency, µM (titrated, usually from 46.1 µM), without a hit: at the highest dose activity, positive = re-replication, usual class: activators; 350,000 tested, 2.9% active; AID 624296; note: potency is the fitted concentration of half-maximal effect; % of control where 0% means no effect; nearly all actives have a fitted effect of over 50% in size
SW480 rerep: induces DNA re-replication in SW480 colon adenocarcinoma cells; SW480 DNA re-replication, Hoechst DNA content imaging, 48 h; Potency, µM (highest dose often 46.1 µM), inactives show at the highest dose re-replication activation, most hits filed as activators; 340,000 tested, 1.8% active; AID 624297; note: potency is the fitted concentration of half-maximal effect; % of control where 0% means no effect; nearly all actives have a fitted effect of over 55% in size
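Image-based DNA-content assay: after two days of treatment, nuclei were labelled with the DNA dye Hoechst and imaged, and hits were compounds raising the count of nuclei showing high fluorescence intensity.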
KB-3-1 cytotox: kills parental KB-3-1 adenocarcinoma cells | KB-3-1 viability, CellTiter-Glo ATP luminescence, 72 h | Potency, µM (highest dose often 46.1 µM), hits mostly cytotoxic | 400,000 tested, 1.4% active | AID 1347075; note: potency is the fitted concentration of half-maximal effect; % is set by controls: 0 for no effect and ±100 for the full control effect; nearly all actives have a fitted effect of over 60% in size
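Here the drug-naive KB-3-1 line serves as comparator for MDR sub-line selectivity; cells received compound titrations, 72 h at 37 °C, then CellTiter-Glo readout.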
IL-1B inflam inh: inhibitors of inflammasome signaling (IL-1 beta secretion); activity change, % at 57.5 µM; AID 743279; THP-1 LPS/ATP IL-1B secretion, AlphaLISA, 16 h; stronger effect = lower value; 360,000 tested, 4.7% active; in the data active = activity change below about -50%; inconclusive = mostly about -30% to -49%; note: % is set by controls: 0 for no effect and ±100 for the full control effect
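Secreted IL-1B measured by AlphaLISA bead assay after 16 h compound exposure of THP-1 cells; compounds (final up to 57.5 uM) added 1 h before LPS (250 ng/mL) and ATP (1.25 mM) stimulation; lower signal means less secretion.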
KB-V1 MDR tox: kills drug-selected multidrug resistant KB-V1 cells. KB-V1 MDR cells viability, CellTiter-Glo, 72 h. Potency, µM (highest dose often 46.1 µM), hits mostly cytotoxic. 400,000 tested, 3.4% active; note: potency is the fitted concentration of half-maximal effect; % is set by controls: 0 for no effect and ±100 for the full control effect; nearly all actives have a fitted effect of over 60% in size
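Drug-selected KB-V1 cells, grown in DMEM lacking phenol red with 10% FBS, receive compound titrations; after three days at 37 degrees C, surviving cell ATP is quantified by CellTiter-Glo luminescence and responses normalized and curve-fitted.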
The depositor's hits bear a star; i = inactive; ? = inconclusive; nt = no result shown; ! = not confirmed by another sample. Unless noted, calls come from the whole dose curve; as a rule, active = well fitted curve in the direction sought with a large enough effect; inconclusive = small, poorly fitted or top-dose-only effect, or another doubt; inactive = no such curve, though single readings can be large; an effect the other way counts as inactive or inconclusive.

SMILES | MCF10A rereplic | SW480 rerep | KB-3-1 cytotox | IL-1B inflam inh | KB-V1 MDR tox
CC(=O)Nc1ccc(Nc2nc(-c3cc4ccccc4oc3=O)cs2)cc1 | ? | -10% | i | -22 | i
COC(=O)c1sc(NC(=O)COc2ccc(OC)cc2)nc1C | -2% | 4% | i | 9 | ?
Cc1cc(C)c2c(N)c3cccc(C)c3nc2n1 | 21µM* | 16µM* | 7.3µM* | -99* | 8.2µM*
Cc1nc(N2CCN(C(=O)c3cccs3)CC2)c2c3c(sc2n1)CCCC3 | ? | 12% | i | 58 | ?
Cc1cc(C)cc(-n2ncc3c2CCCC3NC(=O)CN2CCCCC2=O)c1 (stereo not drawn) | -18% | -1% | ? | 3 | i
Clc1cccc(Cl)c1/C=N/Nc1c(Cl)cncc1Cl | 2.6µM* | 8.2µM* | 4.6µM* | -82* | ?
Cc1ccc(C(C(=O)NCC2CCCO2)N(C(=O)c2snc(C(N)=O)c2N)c2ccc(C)c(C)c2)o1 (stereo not drawn) | 10% | 0% | i | -28 | ?
O=C(NCCc1ccc(Cl)cc1)C1CCC(=O)N1Cc1ccccc1Cl (stereo not drawn) | 0% | 2% | i | -16 | 23µM*
NC(N)=Nc1ccc(/C=C2\C=Cc3ccccc32)cc1 | nt | nt | i | nt | i
CCOC(=O)/C(=C/C=C1\Sc2cc(C)c(C)cc2N1CC)C(C)=O | 21% | -9% | ? | -92* | ?
CN1CCc2c(sc(NC(=O)c3ccc(S(=O)(=O)N4CCOCC4)cc3)c2C(N)=O)C1 | 2% | 2% | i | 10 | i
CC(=O)N1CCN(c2ccc(NC(=O)c3ccc4c(c3)OCCO4)cc2)CC1 | 6% | 3% | i | -11 | i
c1ccc(-c2nnc3oc(-c4cccs4)nn23)cc1 | nt | nt | ? | -104* | i
Cc1ccccc1OCc1nc(C#N)c(N2CCCC2)o1 | -8% | -9% | i | -58* | i
CCOC(=O)N1CCN(CC(O)COc2ccc(OC)cc2C(C)(C)C)CC1 (stereo not drawn) | 24% | -2% | i | 11 | 3.7µM*
Cc1cc(C(=O)N2CCN(c3ccc([N+](=O)[O-])cc3)CC2)c(C)o1 | 3.7µM* | 4.1µM* | i | -20 | i
Cc1nc2sc(C(c3ccccc3)N3CCOCC3)c(O)n2n1 (stereo not drawn) | 4.6µM* | 16µM* | i | 9 | i
CC(=O)Nc1ccc(-c2ccnc3c2CC(C)(C(=O)NCC2CC2)O3)cc1 (stereo not drawn) | nt | nt | i | 18 | i
CC(=O)N1CCN(c2ccc(NCc3ccc(-c4ccc(Br)cc4)o3)cc2)CC1 | 23µM* | 13µM* | 9.2µM* | nt | i
COc1ccc(C(=O)COC(=O)C2CCC(=O)N2)cc1 (stereo not drawn) | 4% | -2% | i | -1 | i
CN(Cc1ccncc1)C(=O)[C@@H]1CCCN1C(=O)[C@@H]1CCCN1 | nt | nt | i | -7 | i
Cc1cc2nc(CCN(C(=S)NCC(C)C)C3CCCC3)[nH]c2cc1C | 3% | -2% | i | -66* | 16µM*
Cc1ccc(-c2nn(CC(=O)N(C)C)c(=O)c3ccccc23)cc1S(=O)(=O)N(C)C | 2% | -11% | i | 11 | i
COCCCNC(=O)Cn1c(=O)n(-c2ccc(C)cc2)c(=O)c2c1c1cc(C)ccc1n2C | nt | nt | i | nt | i
COc1cccc(NC(=S)NC2CC(C)CC(C)(C)C2)c1 (stereo not drawn) | nt | nt | i | 6 | ?
SMILES | MCF10A rereplic | SW480 rerep | KB-3-1 cytotox | IL-1B inflam inh | KB-V1 MDR tox
Cc1cc(NC(=O)COC(=O)CCS(=O)(=O)c2cc(Cl)ccc2Cl)no1 | 21µM* | 3% | i | -20 | i
COc1coc(C(O)C[N+](=O)[O-])cc1=O (stereo not drawn) | -2% | 238% | i | 26 | i
CNc1nc(-c2cccs2)cc(C(F)(F)F)c1C#N | 18µM* | 5.8µM* | i | 4 | i
CNC(=S)N1N=C(c2ccc(C)cc2)CC1c1ccc(Cl)cc1 (stereo not drawn) | 15% | 1% | i | -11 | i
Cc1onc(-c2ccccc2)c1C(=O)N/N=C/c1c[nH]c2ccccc12 | ? | -47% | i | -72* | ?
O=S(=O)(Nc1cccc2ccccc12)c1ccccc1 | ? | ? | i | -10 | i
NNC(=O)c1cccc(COc2ccccc2Br)c1 | 2% | 0% | ? | ? | i
O=C(CCNC(=O)c1ccc(Cl)cc1)NCc1ccco1 | -3% | -8% | i | 0 | i
CCCNC(=S)Nc1ccc(Oc2ccccc2)cc1 | 22% | ? | ? | -7 | 18µM*
CC(=O)Nc1ccc(S(=O)(=O)NC2=C(N3CCN(Cc4ccccc4)CC3)C(=O)c3ccccc3C2=O)cc1 | ? | ? | ? | -10 | 18µM*!
CC(=O)c1ccc(NC(=O)CSc2nnc(-c3ccoc3C)n2Cc2ccccc2)cc1 | 10% | 17% | i | -67* | ?
Fc1ccc(-c2csc(-c3ccncc3)n2)cc1 | -3% | -2% | i | 4 | i
COc1ccccc1-c1ccc(/C=C2/C=C(CC(C)C)OC2=O)o1 | ? | -1% | i | -21 | i
Cc1ccc(-c2nc(NC(=O)c3nn(C)cc3[N+](=O)[O-])sc2C)cc1 | ? | 1% | 4.6µM* | -111* | ?
COc1ccc(C(=O)C2CCCN(Cc3cccn3-c3cccnc3)C2)cc1OC (stereo not drawn) | -13% | 20% | i | 0 | i
CCc1ccc(-n2c(=O)c3c4c(sc3n(CC(=O)N3CCCCC3CC)c2=O)CCC4)cc1 (stereo not drawn) | nt | nt | i | nt | i
O=C(CSc1nc(O)cc(=O)n1-c1ccc(Cl)c(Cl)c1)Nc1ccc(Cl)cc1Cl | ? | 3% | nt | 19 | nt
O=C(c1noc2c1CCCC2)N1CCN(c2ccccc2)CC1 | -2% | -4% | i | -6 | 18µM*
Cc1cc([N+](=O)[O-])ccc1NC(=O)c1cncc(Br)c1 | 1% | 8% | i | -67* | ?
Cc1nn(-c2ccccc2)c2sc(C(=O)N3CCCCC3)cc12 | 41% | 3% | i | -16 | ?
CCCNC(=S)N1CCC(Cc2ccccc2)CC1 | 11% | 1% | i | ? | i
Cc1ccccc1NC(=O)CSc1nc2c(c(=O)n(C)c(=O)n2C)n1Cc1ccccc1F | nt | nt | i | nt | i
O=C(CN1Cc2ccccc2C1=O)Nc1cc(F)ccc1F | nt | nt | i | nt | i
NC(=O)c1cccc(-c2ccnc3c2CC(C(=O)NCc2ccccc2)O3)c1 (stereo not drawn) | nt | nt | 3.7µM* | 100 | i
COC(=O)C[C@H]1c2ccccc2S(=O)(=O)N1c1ccc(N(C)C)cc1 | nt | nt | i | nt | ?
CCOc1cc(CN2CCN(C(=O)c3cccc4ccccc34)CC2)ccc1OC | -1% | ? | i | -3 | ?
COc1ccc(-n2c(C)nc3c(cnn3-c3ccc(C)cc3)c2=O)cc1 | ? | -15% | i | -13 | i
S=C(NCCCN1CCOCC1)NCCCN1CCOCC1 | -3% | 3% | i | 0 | i
